Values without a mark were called inactive. Calls of active or inactive are those of the source.
What follows are compounds tested against Homeobox protein Hox-A13 (Mus musculus) (UniProt Q62424) (assay: disruptors of Hoxa13 oligonucleotide interaction – biochemical, fluorescence polarization, labeled oligonucleotide, primary screen (AID 1185)). Conditions: Hoxa13:DNA binding, 15 min, higher = more signal, called active from +8 up or from −8 down.
Sequence of Homeobox protein Hox-A13 (Mus musculus) (Q62424 whole entry, looked up): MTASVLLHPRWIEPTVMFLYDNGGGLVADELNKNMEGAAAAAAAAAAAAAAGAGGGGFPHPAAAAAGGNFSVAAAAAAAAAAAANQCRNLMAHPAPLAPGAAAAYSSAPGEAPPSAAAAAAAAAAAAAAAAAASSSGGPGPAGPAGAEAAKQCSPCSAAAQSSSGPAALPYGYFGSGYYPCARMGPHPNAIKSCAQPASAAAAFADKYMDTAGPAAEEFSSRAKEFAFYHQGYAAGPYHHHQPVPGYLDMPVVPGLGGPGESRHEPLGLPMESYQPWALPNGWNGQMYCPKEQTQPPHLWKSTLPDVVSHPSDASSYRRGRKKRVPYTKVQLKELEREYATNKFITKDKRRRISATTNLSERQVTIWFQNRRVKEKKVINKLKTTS

`CS(=O)(=O)CCOC(=O)C1=CC(CCCO)=CC(c2cccs2)N(Cc2cccc(OC(F)(F)F)c2)C=C1C(=O)OCCS(C)(=O)=O` (stereo unspecified) was tested. Which z-score did it give?
Its z-score is -4.22.

Which z-score does the source give for `COCCCNC(=O)[C@]1(CCC(=O)OC(C)(C)C)N=C(c2ccc(OCCCO)cc2)O[C@@H]1c1ccccc1N=[N+]=[N-]` here?
The z-score was -4.03.

With `Cc1ccc(C2CC=C(C(=O)O)CN2S(=O)(=O)c2ccc(C)cc2)cc1` (stereo unspecified) as the compound, how does the z-score read?
The z-score was -4.53.

`O=C1O[C@@H](c2ccccc2)[C@@H](c2ccccc2)N2[C@@H](c3ccc(OCCO)cc3)[C@]3(C(=O)Nc4ccccc43)[C@@H](C(=O)N3CCN(c4ncccn4)CC3)[C@H]12` was tested. Which z-score did it give?
The z-score was 1.84.

`COCCOC(=O)N1C(=O)[C@@]2(c3cc(C#CCNC(N)=O)ccc31)[C@H](c1ccccc1OCCO)N1[C@H](c3ccccc3)[C@H](c3ccccc3)OC(=O)[C@H]1[C@@H]2C(=O)N1CCN(c2ncccn2)CC1` was tested. Which z-score did it give?
Its z-score is -0.789.

How did the z-score turn out when `COCCOC(=O)N1C(=O)[C@@]2(c3cc(C#Cc4ccc(OC)cc4)ccc31)[C@H](C(=O)N1CCN(c3ncccn3)CC1)[C@H]1C(=O)O[C@H](c3ccccc3)[C@H](c3ccccc3)N1[C@@H]2c1ccc(OCCO)cc1` was run?
The z-score was 1.38.

For `CN(C)CCCNC(=O)[C@@H]1c2ccccc2C(=O)N(Cc2cc(F)cc(C(F)(F)F)c2)[C@H]1c1ccc(CO)cc1`, which z-score is on record?
Its z-score is -3.29.

`CCCNC(=O)[C@@H]1c2ccccc2C(=O)N(c2ccc(C)cn2)[C@H]1c1ccc(CO)cc1` was tested. Which z-score did it give?
The z-score was -2.4.

`CN1C(=O)C2C=CC(C(O)c3ccc(I)cc3)N(NC(=O)OC(C)(C)C)C2C1=O` (stereo unspecified) was tested. Which z-score did it give?
The z-score was -2.75.

With `COC(=O)c1c(CC[C@@H](CO)NC(=O)N[C@H](Cc2ccccc2)Cn2cc(-c3ccccc3N)nn2)oc(C(C)=O)c1C(=O)OC` as the compound, how does the z-score read?
The z-score was -5.26.

How did the z-score turn out when `CCCC=C(CCC)[C@@H](NC(=O)c1ccc(-c2ccccc2)cc1)c1ccc(C(=O)OC)cc1` was run?
Its z-score is -0.539.

`COCC(=C=CC[C@@H](O)c1ccccc1OCCO)CCO` was tested. Which z-score did it give?
Its z-score is -2.37.

For `CC1CC/C=C\[C@H]2OC34C=CCN(C(C)C)C(=O)[C@H]3N(CCCO)C(=O)[C@@H]4C2C(=O)O1` (stereo partly specified), which z-score is on record?
The z-score was -2.96.

With `Cn1cccc1C(O)C1C=CC2C(=O)NC(=O)C2N1Nc1ccccn1` (stereo unspecified) as the compound, how does the z-score read?
The z-score was -5.35.

For `CCCC[C@H]1OB(O)C[C@H]2C1=C(C)C[C@H]1C(=O)N(C)C(=O)[C@H]12`, which z-score is on record?
The z-score was -9.92 (active).

How did the z-score turn out when `Cc1ccc(S[C@]2(C(=O)NCC(F)(F)F)CC(=O)N(Cc3ccccc3Cl)[C@@H]2c2ccc(CO)cc2I)cc1` was run?
The z-score was -2.61.

`CC(C)NC(=O)[C@@H]1c2ccccc2C(=O)N(CC23CC4CC(CC(C4)C2)C3)[C@H]1c1ccc(CO)cc1` was tested. Which z-score did it give?
Its z-score is -4.68.

`CCc1cccc(NC(=O)O[C@H]2[C@H](OC(=O)Nc3ccc4c(c3)OCO4)[C@@H](OC(=O)Nc3ccc4c(c3)OCO4)[C@@H](OC)O[C@@H]2CO)c1` was tested. Which z-score did it give?
The z-score was -6.22.

How did the z-score turn out when `CC(C)OC(=O)C=C1C[C@@H](c2ccc(C#N)cc2)O[C@@H](c2ccc(C#N)cc2)O1` was run?
The z-score was -5.34.

With `COC(=O)C1=CCC(c2cccc(Cl)c2)O1` (stereo unspecified) as the compound, how does the z-score read?
Its z-score is -0.451.

`CCCC[C@@H](O)C1=C(C)C[C@H]2C(=O)N(Cc3ccccc3)C(=O)[C@H]2[C@H]1CO` was tested. Which z-score did it give?
The z-score was -3.33.
